Results from PubChem BioAssay (NCATS).
Results filed as inconclusive are left out. Active and inactive are the calls of the source. Unless noted, calls come from the whole dose curve; as a rule, active = well fitted curve in the direction sought with a large enough effect; inconclusive = small, poorly fitted or top-dose-only effect, or another doubt; inactive = no such curve, though single readings can be large; an effect the other way counts as inactive or inconclusive.

Legend:
[1] = qHTS for differential inhibitors of proliferation of Plasmodium falciparum line HB3 (AID 1886); conditions: Potency: Plasmodium falciparum HB3 proliferation inhibition;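 note: parasites grown with compound for 72 h before SYBR Green readout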; note: potency is the fitted concentration of half-maximal effect
[2] = qHTS Assay for Modulators of Human Peripheral Myelin Protein 22 (PMP22) Expression/Activity (AID 1967; active = well fitted curve in the direction sought with a large enough effect in the signal ratio; the % refers to the signal ratio)
Procedure, shortened: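 MSC80 mouse Schwann cells stably carrying Pmp22 promoter–green click beetle luciferase plus EF-alpha–red luciferase control were dosed for 24h at 37 °C. Dual-colour luminescence was filter-overlap corrected; %Activity came from green/red ratio versus untreated cells.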

[3] = qHTS Assay for Identification of Small Molecule Inducers of Hypoxia Response (AID 2120; active = well fitted curve in the direction sought with a large enough effect in the signal ratio, with a control signal flat, not every such curve was filed as active; the % refers to the signal ratio)
Procedure, shortened: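 Induction of beta-lactamase reporter activity was measured in CellSensor HRE-bla ME-180 cells after 17 h compound treatment at 37 degrees C, using CCF4 substrate and the 460nm/530nm emission ratio to derive AC50 values.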

[4] = target: Ferritin light chain (Equus caballus) (UniProt P02791); test: qHTS Validation Assay for Identification of Novel General Anesthetics (AID 2323); note: series mostly up to about 77 µM
Ferritin light chain (Equus caballus), sequence (P02791 2-175 limits assumed): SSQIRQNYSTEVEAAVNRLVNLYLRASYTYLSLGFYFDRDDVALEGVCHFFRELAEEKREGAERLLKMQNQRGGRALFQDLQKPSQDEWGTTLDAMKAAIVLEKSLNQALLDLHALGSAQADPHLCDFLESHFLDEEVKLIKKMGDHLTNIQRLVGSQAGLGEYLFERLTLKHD
Procedure, shortened: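 Competitive displacement of profluorescent 1-aminoanthracene (1-AMA, 50% saturated solution in PBS) from 10 uM horse-spleen apoferritin. Compounds incubated 10 min at room temperature; fluorescence read at 380 nm excitation/535 nm emission, normalized to free 1-AMA and complex, fitted with four-parameter Hill equation.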

[5] = target: ATP-dependent DNA helicase Q1 (Homo sapiens) (UniProt P46063); test: qHTS Validation Assay for Inhibitors of RecQ-Like Dna Helicase 1 (RECQ1) (AID 2353)
ATP-dependent DNA helicase Q1 (Homo sapiens), sequence (P46063 whole entry, looked up): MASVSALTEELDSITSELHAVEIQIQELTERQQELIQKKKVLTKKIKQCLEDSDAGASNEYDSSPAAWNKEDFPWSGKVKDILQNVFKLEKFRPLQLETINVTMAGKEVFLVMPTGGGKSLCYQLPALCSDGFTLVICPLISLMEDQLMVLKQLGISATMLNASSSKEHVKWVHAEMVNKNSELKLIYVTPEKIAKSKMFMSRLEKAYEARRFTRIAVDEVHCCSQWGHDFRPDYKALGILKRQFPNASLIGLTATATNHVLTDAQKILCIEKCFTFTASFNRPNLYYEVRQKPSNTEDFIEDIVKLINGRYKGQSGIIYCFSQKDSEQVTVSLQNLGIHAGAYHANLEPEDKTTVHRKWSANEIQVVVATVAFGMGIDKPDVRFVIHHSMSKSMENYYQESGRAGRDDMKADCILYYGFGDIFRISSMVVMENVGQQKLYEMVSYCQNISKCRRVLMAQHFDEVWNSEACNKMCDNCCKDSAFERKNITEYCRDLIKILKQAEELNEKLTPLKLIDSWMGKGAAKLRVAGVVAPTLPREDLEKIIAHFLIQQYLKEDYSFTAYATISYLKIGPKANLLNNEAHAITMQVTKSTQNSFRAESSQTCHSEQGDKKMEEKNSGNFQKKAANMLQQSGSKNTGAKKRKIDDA
Procedure, shortened: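 50 nM RECQ1T1 preincubated 15 min with compound in Tris pH 8.0 buffer with MgCl2, DTT, Tween-20 and 2.5 ug/ml poly(dI-dC); started with 200 nM TAMRA/BHQ-2 forked duplex and 2 mM ATP. Unwinding read as fluorescence (525/598 nm), two reads 2 h apart.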

[6] = Cytometric Cell-Based qHTS for Inhibitors of the mTORC1 Signaling Pathway in MEF (Tsc2-/-, p53-/-) Cells (AID 2660);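 note: Tsc2 and p53 null MEFs carrying empty vector with compound for 24 h; percent of cells above a phospho-rpS6 to PI ratio cutoff in each well; series mostly up to about 38 µM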
Procedure, shortened: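 Immunofluorescence qHTS of rpS6 Ser235/236 phosphorylation: MEFs (Tsc2-/-, p53-/-) treated 24 h, 37 C, in DMEM + 10% FBS. Alexa-488 signal normalized to PI count, referenced to rapamycin (7.5 nM) and DMSO; PI cell number recorded for viability.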

[7] = High Content Imaging Cell-Based qHTS for Inhibitors of the mTORC1 Signaling Pathway in MEF Cells (AID 2667);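 note: Tsc2-/- p53-/- MEFs stably re-expressing wild-type Tsc2 exposed 24 h; series mostly up to about 38 µM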
Procedure, shortened: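 WT MEFs (Tsc2-/-, p53-/- re-expressing Tsc2), in DMEM + 10% FBS, were treated with compound for 24 h at 37 C. Cells were then fixed and stained for phospho-rpS6 Ser235/236 with propidium iodide as cell count. Values are % positive cells, with thresholds set against rapamycin-treated cells.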

[8] = Cytometry Cell-Based qHTS for Inhibitors of the mTORC1 Signaling Pathway in MEF cells (AID 2668);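 note: Tsc2-/- p53-/- mouse embryonic fibroblasts stably re-expressing wild-type Tsc2; percent cells positive for phospho-rpS6 Ser235/236 relative to propidium iodide stain; series mostly up to about 38 µM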
Procedure, shortened: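 WT MEFs (Tsc2-/-, p53-/- stably re-expressing WT Tsc2) in DMEM + 10% FBS received compounds 24 hrs after plating, for 24 hrs at 37 degree Celsius. Fixed cells stained with Alexa-488 anti-phospho-rpS6 Ser235/236 and propidium iodide; laser-scanning cytometry read-out.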

[9] = Validation screen for small molecules that induce DNA re-replication in MCF 10A normal breast cells (AID 463097); note: nearly all actives have a fitted effect of over 60% in size
Procedure, shortened: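 Readout: Hoechst nuclear fluorescence intensity, 405 ex / 500-530 em, by scanning plate imager; re-replication scored as increase in nuclei with elevated DNA content. Cells exposed to compound 48 hr, 37 C, 5% CO2 beforehand.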

[10] = target: Ubiquitin carboxyl-terminal hydrolase 2 (Homo sapiens) (UniProt O75604); test: qHTS Validation Assay for Inhibitors of Ubiquitin-specific Protease USP2a Using CHOP2 as the Reporter (AID 463106)
Ubiquitin carboxyl-terminal hydrolase 2 (Homo sapiens), sequence (O75604 whole entry, looked up): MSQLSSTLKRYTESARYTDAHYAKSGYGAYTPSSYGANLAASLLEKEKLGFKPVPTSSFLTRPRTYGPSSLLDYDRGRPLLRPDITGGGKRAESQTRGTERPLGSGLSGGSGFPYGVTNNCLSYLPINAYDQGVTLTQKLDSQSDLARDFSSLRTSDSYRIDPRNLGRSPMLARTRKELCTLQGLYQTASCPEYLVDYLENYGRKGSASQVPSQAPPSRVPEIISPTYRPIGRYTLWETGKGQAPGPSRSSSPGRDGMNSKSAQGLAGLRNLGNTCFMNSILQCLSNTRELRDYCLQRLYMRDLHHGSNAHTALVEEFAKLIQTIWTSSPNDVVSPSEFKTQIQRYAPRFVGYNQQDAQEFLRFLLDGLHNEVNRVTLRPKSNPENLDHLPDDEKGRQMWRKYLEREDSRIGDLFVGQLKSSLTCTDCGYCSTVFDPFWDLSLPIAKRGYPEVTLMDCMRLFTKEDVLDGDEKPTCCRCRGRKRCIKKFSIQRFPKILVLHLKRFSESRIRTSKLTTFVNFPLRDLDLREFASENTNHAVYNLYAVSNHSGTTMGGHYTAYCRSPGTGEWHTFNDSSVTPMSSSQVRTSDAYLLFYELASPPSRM
Procedure, shortened: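 USP2 core (10 nM final) was preincubated with compound 30 min at RT in pH 8.0 Tris/CaCl2/beta-ME/CHAPS buffer. Ub-CHOP2 and reporter substrate (25 nM final each) were then added, with fluorescence (Ex 485/Em 531) read after 60 min. Data were normalized to NEM full inhibition and fitted to concentration-response curves.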

[11] = target: DNA polymerase III PolC-type (Bacillus subtilis (strain 168)) (UniProt P13267); test: qHTS Validation Assay for the Inhibitors of DNA Replication in Gram-Positive Bacteria (AID 485295);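 note: PicoGreen fluorescence of double-stranded DNA made on primed circular M13 template; series mostly up to about 57 µM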
Procedure, shortened: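 Reconstituted B. subtilis holoenzyme (Pol III, beta clamp, SSB, primase) was preincubated with compound at room temperature, then given single-stranded circular M13Gori plus dNTPs and NTPs. EDTA-containing PicoGreen stopped the reaction, and dsDNA product was read by fluorescence.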

[12] = target: Tumor susceptibility gene 101 protein (Homo sapiens) (UniProt Q99816); test: qHTS Validation Assay for Iinhibitors of HIV-1 Budding by Blocking the Interaction of PTAP/TSG101 (AID 485342; calls by dose curve)
Tumor susceptibility gene 101 protein (Homo sapiens), sequence (Q99816 whole entry, looked up, the tested form may be a part): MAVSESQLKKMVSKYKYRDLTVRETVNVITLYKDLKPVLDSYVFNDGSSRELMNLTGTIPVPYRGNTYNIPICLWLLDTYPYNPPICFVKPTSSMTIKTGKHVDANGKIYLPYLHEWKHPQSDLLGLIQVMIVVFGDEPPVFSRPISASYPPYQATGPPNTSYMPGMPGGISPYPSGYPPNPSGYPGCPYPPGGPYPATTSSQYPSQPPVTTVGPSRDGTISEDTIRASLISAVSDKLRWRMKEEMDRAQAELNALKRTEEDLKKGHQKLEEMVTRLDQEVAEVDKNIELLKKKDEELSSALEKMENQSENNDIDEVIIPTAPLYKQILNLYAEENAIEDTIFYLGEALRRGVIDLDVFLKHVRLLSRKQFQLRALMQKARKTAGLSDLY
Procedure, shortened: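 Tsg101 binding domain (10 uM final) in pH 7.5 HEPES/NaCl/Tween 20/EDTA/TCEP buffer was mixed with pin-transferred compounds, then FITC-labeled PTAP peptide (50 nM final) was added; after 20 min at r.t., fluorescence polarization was read.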

[13] = qHTS Validation Assay to Find Inhibitors of Chronic Active B-Cell Receptor Signaling (AID 485345; active = well fitted curve in the direction sought with a large enough effect in the main read-out, with a control signal flat, not every such curve was filed as active)
Procedure, shortened: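 TMD8 ABC-DLBCL cells stably carrying doxycycline-inducible IkappaBalpha–green luciferase fusion plus unfused red luciferase; compounds 46 uM to 3 nM, 4 h at 37C with doxycycline. Corrected green/red luminescence ratio normalized to 10 uM MG-132 and basal cell wells; curves fitted.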

[14] = target: Beta-2 adrenergic receptor (Homo sapiens) (UniProt P07550); test: qHTS validation assay of beta-arrestin-biased ligands of beta2-adrenergic receptor (AID 485366)
Beta-2 adrenergic receptor (Homo sapiens), sequence (P07550 whole entry, looked up): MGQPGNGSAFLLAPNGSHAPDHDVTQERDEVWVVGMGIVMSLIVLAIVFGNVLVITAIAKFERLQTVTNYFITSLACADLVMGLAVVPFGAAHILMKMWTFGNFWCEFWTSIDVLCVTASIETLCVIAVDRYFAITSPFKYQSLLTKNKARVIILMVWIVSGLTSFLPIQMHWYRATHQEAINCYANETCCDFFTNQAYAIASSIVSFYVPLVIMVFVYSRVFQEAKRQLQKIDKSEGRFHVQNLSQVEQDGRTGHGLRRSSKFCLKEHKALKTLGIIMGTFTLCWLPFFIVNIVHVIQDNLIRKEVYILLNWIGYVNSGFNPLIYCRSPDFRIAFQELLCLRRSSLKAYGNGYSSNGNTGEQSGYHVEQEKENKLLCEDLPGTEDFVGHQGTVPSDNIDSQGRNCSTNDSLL
Procedure, shortened: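 Arrestin-recruitment (Tango) reporter: ligand-bound beta2-AR recruits beta-arrestin, releasing tTA, which upregulates luciferase. Titrations of up to 46 microM incubated 18 hr at 37 degrees C before luminescent readout.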

[15] = Quantitative high throughput screen for delayed death inhibitors of the malarial parasite plastid, 96 hour incubation (AID 488745); note: nearly all actives have a fitted effect of over 70% in size; note: potency is the fitted concentration of half-maximal effect
Procedure, shortened: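 Growth of reporter-bearing P. falciparum in red cells is measured after 96 h with compound, covering two erythrocytic cycles. Luminescence from the integrated luciferase serves as the growth signal.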

[16] = Quantitative high throughput screen for delayed death inhibitors of the malarial parasite plastid, 48 hour incubation (AID 488752); note: nearly all actives have a fitted effect of over 65% in size; note: potency is the fitted concentration of half-maximal effect
Procedure, shortened: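 One parasite generation (48 h, 37 C, 5% CO2) of luciferase-reporter P. falciparum in erythrocytes is run with test compound; decreased luminescence indicates inhibited growth.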

[17] = target: Thioredoxin reductase 1, cytoplasmic (Rattus norvegicus) (UniProt O89049); test: qHTS Assay for Substrates of Mammalian Selenoprotein Thioredoxin Reductase 1 (TrxR1) (AID 488772);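 note: NADPH fluorescence in the first read after selenite addition and not the 8 min delta; series mostly up to about 57 µM; a drop in NADPH fluorescence below the no-compound background marks a TrxR1 substrate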
Thioredoxin reductase 1, cytoplasmic (Rattus norvegicus), sequence (O89049 whole entry, looked up): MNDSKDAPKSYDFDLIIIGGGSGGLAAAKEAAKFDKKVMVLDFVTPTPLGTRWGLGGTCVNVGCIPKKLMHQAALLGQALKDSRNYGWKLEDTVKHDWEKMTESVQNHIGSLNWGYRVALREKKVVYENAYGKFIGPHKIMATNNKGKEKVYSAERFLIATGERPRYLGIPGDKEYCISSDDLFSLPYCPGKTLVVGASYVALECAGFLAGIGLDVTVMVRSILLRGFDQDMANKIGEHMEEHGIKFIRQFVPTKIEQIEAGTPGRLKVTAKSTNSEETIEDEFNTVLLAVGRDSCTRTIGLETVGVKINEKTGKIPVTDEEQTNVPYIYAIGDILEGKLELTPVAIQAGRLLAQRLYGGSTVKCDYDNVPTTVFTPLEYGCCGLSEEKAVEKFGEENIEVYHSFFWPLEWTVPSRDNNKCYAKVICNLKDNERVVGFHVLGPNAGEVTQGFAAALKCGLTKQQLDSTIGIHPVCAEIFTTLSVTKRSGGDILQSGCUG
Procedure, shortened: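 Quantitative HTS in Tris-HCl buffer at pH 7.5 with EDTA and Tween-20, using rat TrxR1, 400 uM NADPH and 400 uM selenite (final). A fall in initial NADPH fluorescence relative to background marked substrate behaviour.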

[18] = target: RecQ-like DNA helicase BLM (Homo sapiens) (UniProt P54132); test: qHTS Validation Assay for Inhibitors of Bloom's syndrome helicase (BLM) (AID 2364); note: potency is the fitted concentration of half-maximal effect
RecQ-like DNA helicase BLM (Homo sapiens), sequence (P54132 whole entry, looked up): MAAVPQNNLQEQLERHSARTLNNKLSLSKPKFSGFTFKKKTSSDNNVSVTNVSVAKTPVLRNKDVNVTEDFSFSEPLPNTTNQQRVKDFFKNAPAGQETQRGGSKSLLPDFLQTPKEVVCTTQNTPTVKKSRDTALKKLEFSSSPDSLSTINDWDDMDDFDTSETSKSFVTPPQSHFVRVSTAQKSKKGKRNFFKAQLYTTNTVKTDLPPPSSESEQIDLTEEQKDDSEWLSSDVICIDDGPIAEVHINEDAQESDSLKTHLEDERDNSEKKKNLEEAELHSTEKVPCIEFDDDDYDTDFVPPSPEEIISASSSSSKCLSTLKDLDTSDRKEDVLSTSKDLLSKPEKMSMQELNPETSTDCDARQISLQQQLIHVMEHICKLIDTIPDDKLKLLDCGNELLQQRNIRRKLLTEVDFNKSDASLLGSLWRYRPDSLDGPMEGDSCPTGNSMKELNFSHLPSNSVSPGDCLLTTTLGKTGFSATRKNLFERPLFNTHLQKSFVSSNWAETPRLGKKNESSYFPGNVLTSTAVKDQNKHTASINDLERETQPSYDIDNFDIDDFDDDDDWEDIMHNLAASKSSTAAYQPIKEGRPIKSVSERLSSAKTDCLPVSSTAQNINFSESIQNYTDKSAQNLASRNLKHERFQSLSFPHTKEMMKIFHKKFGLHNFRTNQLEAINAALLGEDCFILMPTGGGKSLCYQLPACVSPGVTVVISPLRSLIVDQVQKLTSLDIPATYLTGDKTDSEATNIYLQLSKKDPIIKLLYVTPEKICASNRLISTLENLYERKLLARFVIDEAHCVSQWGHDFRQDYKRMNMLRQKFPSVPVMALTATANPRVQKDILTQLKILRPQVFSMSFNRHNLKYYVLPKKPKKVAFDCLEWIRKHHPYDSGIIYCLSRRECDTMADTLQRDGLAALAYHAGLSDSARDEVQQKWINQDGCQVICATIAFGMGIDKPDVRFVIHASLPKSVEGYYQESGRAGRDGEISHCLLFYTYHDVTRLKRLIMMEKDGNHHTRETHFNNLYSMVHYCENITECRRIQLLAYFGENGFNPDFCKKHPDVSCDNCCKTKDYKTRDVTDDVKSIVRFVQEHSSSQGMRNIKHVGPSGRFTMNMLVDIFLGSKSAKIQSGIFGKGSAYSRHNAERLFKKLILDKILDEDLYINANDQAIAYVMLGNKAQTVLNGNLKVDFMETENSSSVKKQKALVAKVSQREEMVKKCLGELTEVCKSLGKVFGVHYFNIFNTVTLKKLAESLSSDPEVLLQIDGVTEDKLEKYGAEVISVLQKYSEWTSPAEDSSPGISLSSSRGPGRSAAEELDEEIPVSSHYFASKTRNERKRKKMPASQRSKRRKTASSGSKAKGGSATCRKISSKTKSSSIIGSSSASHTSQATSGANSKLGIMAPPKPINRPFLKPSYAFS
Procedure, shortened: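 50 nM BLM preincubated 15 min at room temperature with compound in pH 8.0 Tris buffer containing 2.5 ug/ml poly(dI-dC); started with 200 nM TAMRA/BHQ-2 forked duplex and 2 mM ATP (final). Unwinding read as TAMRA fluorescence increase, two reads 2 h apart.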

[19] = target: ATP-dependent 6-phosphofructokinase (Trypanosoma brucei brucei) (UniProt O15648); test: qHTS Validation Assay to Find Inhibitors of T. brucei phosphofructokinase (AID 485368); conditions: outcome: dose series up to 57.5 µM
ATP-dependent 6-phosphofructokinase (Trypanosoma brucei brucei), sequence (O15648 whole entry, looked up): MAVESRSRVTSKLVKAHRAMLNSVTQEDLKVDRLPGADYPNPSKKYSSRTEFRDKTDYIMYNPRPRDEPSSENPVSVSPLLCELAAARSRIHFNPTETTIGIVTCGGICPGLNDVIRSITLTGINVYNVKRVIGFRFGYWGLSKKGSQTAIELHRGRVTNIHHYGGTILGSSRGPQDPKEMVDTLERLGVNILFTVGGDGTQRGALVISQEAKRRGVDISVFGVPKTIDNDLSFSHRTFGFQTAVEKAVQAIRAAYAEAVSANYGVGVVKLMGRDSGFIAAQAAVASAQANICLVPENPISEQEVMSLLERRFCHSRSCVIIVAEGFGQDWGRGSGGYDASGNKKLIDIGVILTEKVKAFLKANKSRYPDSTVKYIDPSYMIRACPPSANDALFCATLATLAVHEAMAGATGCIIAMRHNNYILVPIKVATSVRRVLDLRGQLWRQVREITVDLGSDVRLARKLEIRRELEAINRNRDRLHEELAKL
Procedure, shortened: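 Steps: substrate mix (0.5 mM F6P, 0.1 mM ATP, MgCl2, TEA pH 8.0); compound; 1.25 nM T. brucei PFK; 45 min RT; ATP depletion 10 min; ADP-to-ATP detection 10 min; luminescence read; curve fitting and classification.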

Measured: Potency

NS(=O)(=O)c1cc2c(cc1Cl)NC=NS2(=O)=O
not listed: [18] | [19]
inactive: all other assays above

CCN(CC)CCCC(C)Nc1ccnc2cc(Cl)ccc12 (stereo not drawn)
active: [1] 282 nM | [15] 262 nM | [16] 165 nM
not listed: [3]
inactive: all other assays above

N[C@@H]1CONC1=O
not listed: [3] | [18] | [19]
inactive: all other assays above

CC(C)(C)NCC(O)c1ccc(O)c(CO)c1 (stereo not drawn)
not listed: [1] | [2] | [3] | [14]
inactive: all other assays above

O=C1CCc2cc(OCCCCc3nnnn3C3CCCCC3)ccc2N1
not listed: [1] | [2] | [3] | [13] | [18] | [19]
inactive: all other assays above

CCCC(CCC)C(=O)O
not listed: [1] | [2] | [18]
inactive: all other assays above

Oc1ccc(C2CNCCc3c2cc(O)c(O)c3Cl)cc1 (stereo not drawn)
inactive: [6] | [7] | [8] | [9] | [10] | [12] | [13] | [14] | [17]
active: [1] 11200 nM | [18] 35500 nM

OC(CN1CCC(Cc2ccc(F)cc2)CC1)c1ccc(Cl)cc1 (stereo not drawn)
active: [1] 1410 nM | [15] 2940 nM | [16] 3290 nM
not listed: [2] | [3] | [4] | [8] | [9] | [18]
inactive: all other assays above

O=C(O)COCCN1CCN(C(c2ccccc2)c2ccc(Cl)cc2)CC1 (stereo not drawn)
inactive: [6] | [8] | [10] | [12] | [13] | [14] | [17]

c1ccc([C@H]2CN3CCSC3=N2)cc1
not listed: [2] | [3] | [4] | [18] | [19]
inactive: all other assays above

CCn1cc(C(=O)O)c(=O)c2cc(F)c(N3CCNC(C)C3)c(F)c21 (stereo not drawn)
not listed: [1] | [2] | [3] | [15]
inactive: all other assays above

NNCCc1ccccc1
not listed: [1] | [2] | [3] | [13] | [18] | [19]
inactive: all other assays above

NC(N)=NC(=O)c1nc(Cl)c(N)nc1N
inactive: [5] | [6] | [7] | [8] | [9] | [10] | [11] | [12] | [14] | [19]
